Assay outcomes: PubChem BioAssay, National Center for Advancing Translational Sciences (NCATS)
Compounds with a hit are over-represented: about 19% of the library has one in this group of screens.
TDP1 inh – TDP1 (human) enzyme inhibition; Q9NUW8; recombinant TDP1, AlphaScreen DNA substrate cleavage; Potency, µM (highest dose often 130 µM), inactives show at the top dose activity change, negative = inhibition, hits mostly inhibitors; 350,000 compounds, 0.28% hits; AID 485290; note: nearly all actives have a fitted effect of over 40% in size
Target sequence (Q9NUW8 whole entry, looked up): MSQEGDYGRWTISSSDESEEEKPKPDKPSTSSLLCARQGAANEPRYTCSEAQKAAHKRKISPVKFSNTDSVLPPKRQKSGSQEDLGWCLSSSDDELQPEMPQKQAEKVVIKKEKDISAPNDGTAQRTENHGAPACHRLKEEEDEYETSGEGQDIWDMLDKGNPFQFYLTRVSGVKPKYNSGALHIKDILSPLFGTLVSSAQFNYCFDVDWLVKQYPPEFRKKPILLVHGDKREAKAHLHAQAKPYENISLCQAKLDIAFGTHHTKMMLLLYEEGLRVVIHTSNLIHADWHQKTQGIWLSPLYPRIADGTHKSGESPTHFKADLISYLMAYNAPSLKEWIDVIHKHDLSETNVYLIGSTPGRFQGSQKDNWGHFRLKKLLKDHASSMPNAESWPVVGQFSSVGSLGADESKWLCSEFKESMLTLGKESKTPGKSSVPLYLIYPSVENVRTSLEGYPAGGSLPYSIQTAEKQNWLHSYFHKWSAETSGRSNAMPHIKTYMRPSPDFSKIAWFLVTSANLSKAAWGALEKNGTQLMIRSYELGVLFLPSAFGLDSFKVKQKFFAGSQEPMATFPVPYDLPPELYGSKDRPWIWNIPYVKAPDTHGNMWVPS
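Steps: enzyme plus compound, 15 min RT; add biotin/phosphotyrosine-FITC oligonucleotide (15 nM final), react 5 min; add donor/acceptor beads (10 ug/ml final), 10 min; read AlphaScreen. Tdp1 at 1 nM final.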
RORgamma inh – inhibitors of mouse ROR gamma transcriptional activity; Potency, µM (doses to about 53.6 µM), for inactives: at the highest dose activity change, negative = inhibition, usual class: inhibitors; Drosophila S2 Gal4-RORgamma UAS-luciferase reporter, 20 h; 310,000 compounds, 5.4% hits; AID 2551; P51450; note: nearly all actives have a fitted effect of over 60% in size
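Read-out: Photinus luciferase luminescence; inhibitors lower reporter signal. Insect Schneider cells with Gal4-ROR gamma fusion under metallothionein promoter, UAS reporter; 700 uM final copper sulfate induction, 20 hr, ambient temperature.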
DT40 TDP1 CPT – growth inhibition of DT40 Tdp1-/-;hTDP1 cells with camptothecin (screen for TDP1 inhibitors); chicken DT40 Tdp1-/-;hTDP1 cells + 20 nM CPT, ATP luminescence, 48 h; Potency, µM (highest dose often 46.2 µM), without a hit: at the top dose activity change, negative = growth inhibition, usual class: inhibitors; 420,000 compounds, 12% hits; AID 686979; note: nearly all actives have a fitted effect of over 55% in size
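Chicken DT40 Tdp1-/- cells complemented with human TDP1, 400 cells/well, exposed to compounds plus 20 nM camptothecin for at least 48 h at 37 C; viability read as ATP content by CellTiter-Glo luminescence.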
TDP1 cell noCPT – qHTS for Inhibitors of human tyrosyl-DNA phosphodiesterase 1 (TDP1): qHTS in cells in absence of CPT; DT40 Tdp1-/- hTDP1 cells, no CPT, ATP luminescence, 48 h; Potency, µM (series often up to 46.2 µM), for inactives: at the top dose activity change, negative = growth inhibition, most hits filed as inhibitors; 420,000 compounds, 15% hits; note: nearly all actives have a fitted effect of over 55% in size
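A cellular qHTS used chicken DT40 cells lacking endogenous Tdp1 but carrying stably transfected human TDP1. Compounds were applied without camptothecin, and cell growth kinetics were judged by ATP-dependent luminescence after ≥48 hr.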
Gal4-VP16 FLuc – inhibits Gal4-VP16 luciferase reporter, ROR gamma counter-screen; Drosophila S2 Gal4-VP16 UAS-luciferase, luminescence, 20 h; 310,000 compounds, 3.5% hits; Potency, µM (highest dose often 53.6 µM), without a hit: at the highest dose activity, negative = inhibition, actives largely listed as inhibitors;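 note: Gal4-VP16 expression switched on by copper sulfate through the metallothionein promoter; nearly all actives have a fitted effect of over 50% in size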
* marks the source's active call; other numbers are inactive results; ? = inconclusive; . = no result given; [ ] = dose if it differs, or a comment. Calls come from the whole dose curve; as a rule, active = well fitted curve in the direction sought with a large enough effect; inconclusive = small, poorly fitted or top-dose-only effect, or another doubt; inactive = no such curve, though single readings can be large; an effect the other way counts as inactive or inconclusive. % is set by controls: 0 for no effect and ±100 for the full control effect; potency is the fitted concentration of half-maximal effect.

SMILES	TDP1 inh	RORgamma inh	DT40 TDP1 CPT	TDP1 cell noCPT	Gal4-VP16 FLuc
COc1ccc(S(=O)(=O)N2CCCN(CC(=O)Nc3ccc(NC(C)=O)cc3)CC2)cc1	1.6%	-18.7%	3.9%	-26.0%	-0.8%
Cn1c(CN2CCCCC2)nc2cc(NS(=O)(=O)c3ccc(F)cc3)ccc21	7.3%	-8.9%	-16.1%	?	4.4%
COc1ccc(OC)c(CCNC(=O)CCn2c(=O)c3cccn3c3ccc(F)cc32)c1	6.5%	.	?	?	.
O=C(NCc1cc(C(F)(F)F)ccc1Cl)c1cccc2c1C(=O)c1ccc(N3CCOCC3)cc1S2(=O)=O	-3.2%	.	18.4µM*	20.6µM*	.
Cc1ccc(C)n1-c1nnc(N2CCCC(C(=O)NCc3ccccc3)C2)s1 (stereo unspecified)	5.1%	.	?	?	.
O=S(=O)(NCC1CCCO1)c1ccc(S(=O)(=O)N2CCc3ccccc3C2)cc1 (stereo unspecified)	0.0%	0.1%	-0.9%	10.0%	13.1%
CCOC(=O)c1cc(C)sc1/N=C/C1C(=O)CCCC1=O	-5.3%	7.9%	-14.9%	-17.6%	20.2%
Oc1cc(-c2nc3ccccc3s2)cc2c1OCCN(Cc1cccn1-c1ccccn1)C2	.	.	1.7%	-0.3%	.
NC(=O)CC(NC(=O)c1ccccc1)c1ccc(NCCc2cccc(F)c2)c([N+](=O)[O-])c1 (stereo unspecified)	6.2%	21.3%	?	?	-12.9%
O=C(CN1CCN(Cc2ccccc2)CC1)Nc1ccc(Br)cc1	.	3.1%	?	20.6µM*	-1.6%
Cc1ccnc(NC(=O)Nc2ccc(Br)cc2Cl)c1	5.5%	-1.4%	?	-55.6%	-16.1%
Fc1cccc(-n2ncc(-c3nnnn3-c3ccccc3)c2C(F)(F)F)c1	3.2%	18.1%	-5.9%	-23.1%	-25.0%
Cc1ccc(-n2cc(-c3ccc([N+](=O)[O-])cc3)[nH]c2=S)c(C)c1	7.9%	1.26µM*	16.4µM*	16.4µM*	6.31µM*
CC(OC(=O)/C(C#N)=C/c1ccc(N(C)C)cc1)C(=O)NCc1ccco1 (stereo unspecified)	0.3%	.	.	.	.
O=C(Nc1ccc(F)cc1)c1cccc(N2C(=O)C3C4C=CC(C4)C3C2=O)c1 (stereo unspecified)	4.2%	18.4%	-7.7%	?	-0.2%
CC(C)CC(COCc1ccc(Cl)cc1)N1CCN(C(=O)c2ccc(Cl)cc2Cl)CCC1=O (stereo unspecified)	8.2%	?	23.1µM*	?	?
C/C(=N\NC(=O)CCCCCNC(=O)c1ccccc1)c1ccccc1O	0.0%	5.01µM*	-14.8%	-28.1%	10µM*
COc1ccccc1C1C2C(=O)N(c3ccccc3)C(=O)C2ON1c1ccccc1 (stereo unspecified)	5.2%	6.2%	-5.5%	-3.6%	6.8%
Cc1ccc(S[C@@H](CCN2CC[C@H](O)CCC2=O)c2ccccc2)cc1	.	2.1%	11.1%	-10.9%	4.8%
CC1CN(C(=O)Nc2ccc(C(=O)NCc3ccccc3F)cc2)c2ccccc2S1 (stereo unspecified)	2.5%	.	23.1µM*	14.6µM*	.
Cc1ccc2nc3c(c(Nc4ccc(O)cc4)c2c1)CCC3	.	-2.9%	?	18.4µM*	4.9%
Cc1cccnc1NC(=O)c1sc2ccccc2c1Cl	0.9%	8.91µM*	-17.2%	3.5%	8.91µM*
Cc1n[nH]c(C)c1CCCCOc1ccccc1F	.	?	-28.3%	?	?
CC(c1ccccc1)N1CCn2c(nc3cc(NS(C)(=O)=O)ccc32)C1 (stereo unspecified)	5.1%	7.2%	0.8%	?	-6.3%
COc1cc(C(=O)NC(=S)N(C)Cc2ccccc2)cc(OC)c1OC	7.7%	0.562µM*	20.6µM*	8.2µM*	3.55µM*
SMILES	TDP1 inh	RORgamma inh	DT40 TDP1 CPT	TDP1 cell noCPT	Gal4-VP16 FLuc
COc1ccc(S(=O)(=O)c2c(Nc3ccc(C)cc3C)sc(C(=O)c3ccc(F)cc3)c2N)cc1	7.7%	.	?	?	.
O=c1c2c(n3nnnc3n1Cc1ccccc1)-c1ccccc1CC21CCCC1	-4.1%	-3.5%	-29.3%	?	-14.5%
Cc1ccc(S(=O)(=O)c2nc(-c3ccc(F)cc3)oc2N2CCN(c3ccccc3)CC2)cc1	1.2%	.	?	18.4µM*	.
O=[N+]([O-])c1ccc(CS(=O)(=O)N2CCN(c3ccccc3)CC2)cc1	3.7%[0.0935 µM]	-11.2%	-14.5%	1.5%	-16.1%
Cc1c(Cl)cccc1NC(=O)CCn1c(=O)c2cccn2c2ccccc21	0.0%	.	?	16.4µM*	.
COc1ccc(NC(=O)CSC2=Nc3ccccc3C3=NC(Cc4ccccc4)C(=O)N23)cc1 (stereo unspecified)	1.2%	.	?	20.6µM*	.
COc1ccc(CCNS(=O)(=O)c2ccc(N3CCCCS3(=O)=O)cc2)cc1OC	11.2%	.	?	20.6µM*	.
CCNc1cccc(S(=O)(=O)N2CCCN(S(=O)(=O)c3ccc4c(c3)OCCO4)CC2)c1	0.9%	.	.	.	.
COc1cc(/C=c2\s/c(=C\C(=O)C(C)(C)C)[nH]c2=O)cc(OC)c1OC	5.5%	?	?	?	?
Cc1cccc(-c2cc(NC(=O)c3ccccc3C)n(-c3ccccc3)n2)c1	8.1%	.	?	-25.6%	.
Oc1ccc(C[C@H]2CNCCN2CC2(c3ccccc3)CC2)cc1	-7.1%	.	20.6µM*	?	.
O=C(C1CCN(S(=O)(=O)c2cccc3nonc23)CC1)N1CCN(c2ccccc2F)CC1	1.5%	.	?	?	.
CCOC(=O)c1c(C)n(C)c2cc(Br)c(C)cc12	-3.4%	11.9%	-6.7%	-12.5%	0.8%
COc1ccc(N(C)S(=O)(=O)c2cccc(C(=O)OCC(=O)N(C)c3ccccc3)c2)cc1	-2.1%	.	?	20.6µM*	.
COc1ccc(Br)cc1CNC(=O)Nc1cccs1	6.8%	24.3%	-7.8%	-4.1%	1.6%
